ChEMBL document CHEMBL1961873, “Compounds: GSK PKIS; Assays: Nanosyn kinase panel” (2012)

Key:
[1] = biological target: Tyrosine-protein kinase SYK (Homo sapiens) (UniProt P43405); details: at 1 µM
[2] = biological target: T1, Tyrosine-protein kinase Tec (Homo sapiens) (UniProt P42680); details: at 0.1 µM
T1 sequence (whole entry): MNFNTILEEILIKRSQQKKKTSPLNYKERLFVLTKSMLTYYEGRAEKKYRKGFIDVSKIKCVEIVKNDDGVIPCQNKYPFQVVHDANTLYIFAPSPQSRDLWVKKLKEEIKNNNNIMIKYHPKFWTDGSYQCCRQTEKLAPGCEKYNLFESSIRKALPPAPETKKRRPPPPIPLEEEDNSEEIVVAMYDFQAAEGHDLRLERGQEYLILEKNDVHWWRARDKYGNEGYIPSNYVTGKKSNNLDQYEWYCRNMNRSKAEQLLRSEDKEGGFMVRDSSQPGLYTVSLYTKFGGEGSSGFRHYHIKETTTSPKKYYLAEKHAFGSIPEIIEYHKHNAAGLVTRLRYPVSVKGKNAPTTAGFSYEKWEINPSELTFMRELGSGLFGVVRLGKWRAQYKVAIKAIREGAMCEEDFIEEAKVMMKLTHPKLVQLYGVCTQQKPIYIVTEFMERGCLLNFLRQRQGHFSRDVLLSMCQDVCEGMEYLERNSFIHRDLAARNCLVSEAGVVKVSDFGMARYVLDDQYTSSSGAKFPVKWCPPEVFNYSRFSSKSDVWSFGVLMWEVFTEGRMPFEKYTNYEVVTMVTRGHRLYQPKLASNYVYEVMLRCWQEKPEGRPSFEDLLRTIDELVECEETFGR

[3] = biological target: T1, Tyrosine-protein kinase Tec (Homo sapiens); details: at 1 µM
[4] = biological target: Angiopoietin-1 receptor (Homo sapiens) (UniProt Q02763); details: at 0.1 µM
[5] = biological target: Angiopoietin-1 receptor (Homo sapiens) (UniProt Q02763); details: at 1 µM
[6] = biological target: T2, Non-receptor tyrosine-protein kinase TNK1 (Homo sapiens) (UniProt Q13470); details: at 0.1 µM
T2 sequence (whole entry): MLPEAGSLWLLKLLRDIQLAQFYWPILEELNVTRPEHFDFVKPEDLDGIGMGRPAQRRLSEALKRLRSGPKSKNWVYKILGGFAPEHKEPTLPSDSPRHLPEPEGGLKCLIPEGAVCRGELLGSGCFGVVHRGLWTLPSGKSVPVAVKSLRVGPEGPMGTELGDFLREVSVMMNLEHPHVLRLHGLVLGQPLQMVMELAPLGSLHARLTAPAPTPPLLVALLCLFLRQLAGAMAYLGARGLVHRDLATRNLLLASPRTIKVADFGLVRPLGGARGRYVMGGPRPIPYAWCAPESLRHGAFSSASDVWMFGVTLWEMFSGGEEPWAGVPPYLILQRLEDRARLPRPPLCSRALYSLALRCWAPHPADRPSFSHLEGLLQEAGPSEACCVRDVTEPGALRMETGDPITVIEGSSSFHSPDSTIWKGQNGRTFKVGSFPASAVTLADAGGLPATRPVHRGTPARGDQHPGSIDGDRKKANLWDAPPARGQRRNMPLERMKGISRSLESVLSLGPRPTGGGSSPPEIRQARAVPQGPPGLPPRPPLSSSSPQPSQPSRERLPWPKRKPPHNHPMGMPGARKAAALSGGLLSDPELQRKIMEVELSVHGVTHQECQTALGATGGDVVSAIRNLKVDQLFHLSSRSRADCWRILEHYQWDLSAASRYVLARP

[7] = biological target: T2, Non-receptor tyrosine-protein kinase TNK1 (Homo sapiens); details: at 1 µM
[8] = biological target: Activated CDC42 kinase 1 (Homo sapiens) (UniProt Q07912); details: at 0.1 µM
[9] = biological target: Activated CDC42 kinase 1 (Homo sapiens) (UniProt Q07912); details: at 1 µM
[10] = biological target: High affinity nerve growth factor receptor (Homo sapiens) (UniProt P04629); details: at 0.1 µM
[11] = biological target: High affinity nerve growth factor receptor (Homo sapiens) (UniProt P04629); details: at 1 µM
[12] = biological target: BDNF/NT-3 growth factors receptor (Homo sapiens) (UniProt Q16620); details: at 0.1 µM
[13] = biological target: BDNF/NT-3 growth factors receptor (Homo sapiens) (UniProt Q16620); details: at 1 µM
[14] = biological target: NT-3 growth factor receptor (Homo sapiens) (UniProt Q16288); details: at 0.1 µM
[15] = biological target: NT-3 growth factor receptor (Homo sapiens) (UniProt Q16288); details: at 1 µM
[16] = biological target: T3, Tyrosine-protein kinase TXK (Homo sapiens) (UniProt P42681); details: at 0.1 µM
T3 sequence (whole entry): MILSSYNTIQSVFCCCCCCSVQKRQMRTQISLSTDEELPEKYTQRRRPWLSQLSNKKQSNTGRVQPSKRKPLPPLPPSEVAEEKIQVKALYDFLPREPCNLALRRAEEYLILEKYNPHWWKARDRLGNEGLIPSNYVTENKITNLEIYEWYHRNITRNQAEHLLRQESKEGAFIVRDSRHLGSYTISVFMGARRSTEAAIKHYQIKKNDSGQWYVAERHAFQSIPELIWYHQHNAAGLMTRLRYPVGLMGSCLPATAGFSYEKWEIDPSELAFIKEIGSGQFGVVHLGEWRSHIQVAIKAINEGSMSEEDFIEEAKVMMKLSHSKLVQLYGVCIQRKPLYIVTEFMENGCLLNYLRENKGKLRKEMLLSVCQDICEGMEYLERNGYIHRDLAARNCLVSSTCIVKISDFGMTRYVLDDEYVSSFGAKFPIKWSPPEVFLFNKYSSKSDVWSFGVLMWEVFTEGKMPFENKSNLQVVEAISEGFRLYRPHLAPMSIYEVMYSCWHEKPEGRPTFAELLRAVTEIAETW

[17] = biological target: T3, Tyrosine-protein kinase TXK (Homo sapiens); details: at 1 µM
[18] = biological target: Non-receptor tyrosine-protein kinase TYK2 (Homo sapiens) (UniProt P29597); details: at 0.1 µM;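 also: each value is a mean of the inhibition readings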
[19] = biological target: T4, Dual specificity protein kinase TTK (Homo sapiens) (UniProt P33981); details: at 1 µM;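 also: reported figures are mean TTK inhibition at 1 µM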
T4 sequence (whole entry): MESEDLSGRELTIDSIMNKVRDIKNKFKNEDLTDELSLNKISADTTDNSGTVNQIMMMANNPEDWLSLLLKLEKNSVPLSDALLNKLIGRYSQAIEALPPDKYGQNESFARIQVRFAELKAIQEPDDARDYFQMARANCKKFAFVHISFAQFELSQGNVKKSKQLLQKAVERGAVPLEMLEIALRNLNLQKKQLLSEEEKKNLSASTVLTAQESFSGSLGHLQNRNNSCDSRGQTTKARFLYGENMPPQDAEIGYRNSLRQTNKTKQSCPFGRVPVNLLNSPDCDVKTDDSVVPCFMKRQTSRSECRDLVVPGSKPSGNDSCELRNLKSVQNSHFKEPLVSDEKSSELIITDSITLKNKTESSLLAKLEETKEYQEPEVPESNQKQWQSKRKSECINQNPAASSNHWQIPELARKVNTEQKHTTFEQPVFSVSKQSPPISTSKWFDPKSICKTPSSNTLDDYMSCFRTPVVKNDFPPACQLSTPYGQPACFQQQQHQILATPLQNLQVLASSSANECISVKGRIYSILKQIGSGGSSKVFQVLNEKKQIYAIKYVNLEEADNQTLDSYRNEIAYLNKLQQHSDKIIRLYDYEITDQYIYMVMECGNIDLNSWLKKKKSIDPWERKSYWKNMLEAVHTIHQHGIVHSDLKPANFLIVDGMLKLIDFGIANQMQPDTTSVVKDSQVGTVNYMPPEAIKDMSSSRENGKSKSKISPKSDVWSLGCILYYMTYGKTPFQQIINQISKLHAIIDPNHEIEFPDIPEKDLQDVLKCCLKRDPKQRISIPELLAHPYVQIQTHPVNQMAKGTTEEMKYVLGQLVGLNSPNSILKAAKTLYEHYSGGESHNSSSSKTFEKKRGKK

[20] = biological target: T5, Aurora kinase A (Homo sapiens) (UniProt O14965); details: at 0.1 µM;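 also: each reported value is a mean percent inhibition of Aurora-A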
T5 sequence (whole entry): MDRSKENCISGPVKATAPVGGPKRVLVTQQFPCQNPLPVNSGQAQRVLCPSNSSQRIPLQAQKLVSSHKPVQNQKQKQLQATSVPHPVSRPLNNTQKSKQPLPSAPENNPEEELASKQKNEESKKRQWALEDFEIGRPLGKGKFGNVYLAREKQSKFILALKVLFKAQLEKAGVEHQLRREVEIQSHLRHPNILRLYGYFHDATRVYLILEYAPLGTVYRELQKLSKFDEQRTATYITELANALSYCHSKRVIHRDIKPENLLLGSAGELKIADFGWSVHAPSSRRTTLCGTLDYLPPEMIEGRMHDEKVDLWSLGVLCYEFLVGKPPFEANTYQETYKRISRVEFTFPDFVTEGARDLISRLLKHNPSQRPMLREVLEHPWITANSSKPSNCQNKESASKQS

NT-3 growth factor receptor (Homo sapiens), sequence (Q16288 32-839 limits assumed): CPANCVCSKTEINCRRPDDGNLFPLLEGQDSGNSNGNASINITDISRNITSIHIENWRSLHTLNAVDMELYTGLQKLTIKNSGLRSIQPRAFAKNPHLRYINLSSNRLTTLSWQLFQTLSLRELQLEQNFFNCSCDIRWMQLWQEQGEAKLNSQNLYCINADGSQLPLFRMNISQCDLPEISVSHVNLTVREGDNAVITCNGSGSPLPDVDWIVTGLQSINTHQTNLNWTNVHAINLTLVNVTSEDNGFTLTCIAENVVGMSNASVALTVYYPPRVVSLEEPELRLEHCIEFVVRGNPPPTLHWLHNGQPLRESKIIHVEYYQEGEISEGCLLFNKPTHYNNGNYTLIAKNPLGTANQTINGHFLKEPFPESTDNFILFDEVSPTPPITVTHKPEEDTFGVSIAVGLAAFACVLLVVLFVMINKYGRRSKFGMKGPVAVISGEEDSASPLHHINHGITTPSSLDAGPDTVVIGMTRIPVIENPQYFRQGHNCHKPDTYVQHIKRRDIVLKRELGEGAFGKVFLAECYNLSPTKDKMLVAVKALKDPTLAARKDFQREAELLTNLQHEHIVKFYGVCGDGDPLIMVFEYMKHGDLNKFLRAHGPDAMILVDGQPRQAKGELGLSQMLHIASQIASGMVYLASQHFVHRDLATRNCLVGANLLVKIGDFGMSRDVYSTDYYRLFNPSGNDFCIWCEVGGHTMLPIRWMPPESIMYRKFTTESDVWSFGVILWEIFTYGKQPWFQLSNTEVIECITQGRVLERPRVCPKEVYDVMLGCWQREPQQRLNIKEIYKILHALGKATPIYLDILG
Activated CDC42 kinase 1 (Homo sapiens), sequence (Q07912 whole entry, looked up): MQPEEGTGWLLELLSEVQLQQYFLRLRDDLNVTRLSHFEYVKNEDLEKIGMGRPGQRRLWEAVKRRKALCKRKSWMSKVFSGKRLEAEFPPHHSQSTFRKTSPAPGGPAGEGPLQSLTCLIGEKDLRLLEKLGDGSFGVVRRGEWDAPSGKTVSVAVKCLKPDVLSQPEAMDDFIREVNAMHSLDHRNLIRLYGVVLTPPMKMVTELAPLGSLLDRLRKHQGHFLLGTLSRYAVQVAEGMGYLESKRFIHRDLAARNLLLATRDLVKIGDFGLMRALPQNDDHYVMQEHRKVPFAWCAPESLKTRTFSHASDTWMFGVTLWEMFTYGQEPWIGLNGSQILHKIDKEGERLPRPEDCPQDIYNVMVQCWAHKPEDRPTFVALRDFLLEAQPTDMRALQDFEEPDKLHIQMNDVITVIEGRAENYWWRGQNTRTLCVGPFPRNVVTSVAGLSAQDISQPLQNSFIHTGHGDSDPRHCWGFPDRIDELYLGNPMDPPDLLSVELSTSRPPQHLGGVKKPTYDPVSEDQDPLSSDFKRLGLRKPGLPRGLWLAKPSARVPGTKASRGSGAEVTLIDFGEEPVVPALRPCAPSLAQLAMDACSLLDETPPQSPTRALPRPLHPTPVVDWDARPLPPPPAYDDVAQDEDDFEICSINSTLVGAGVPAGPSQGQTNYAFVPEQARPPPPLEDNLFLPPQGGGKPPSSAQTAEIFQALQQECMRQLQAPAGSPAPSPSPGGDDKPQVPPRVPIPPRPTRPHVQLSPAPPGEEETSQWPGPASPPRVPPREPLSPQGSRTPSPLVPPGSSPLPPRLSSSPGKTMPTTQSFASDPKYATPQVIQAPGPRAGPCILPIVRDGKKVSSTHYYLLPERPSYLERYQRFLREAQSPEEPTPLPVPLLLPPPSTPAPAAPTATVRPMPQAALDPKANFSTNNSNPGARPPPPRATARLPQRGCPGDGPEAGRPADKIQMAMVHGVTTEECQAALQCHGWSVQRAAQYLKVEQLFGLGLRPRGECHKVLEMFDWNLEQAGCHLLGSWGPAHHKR
Non-receptor tyrosine-protein kinase TYK2 (Homo sapiens), sequence (P29597 whole entry): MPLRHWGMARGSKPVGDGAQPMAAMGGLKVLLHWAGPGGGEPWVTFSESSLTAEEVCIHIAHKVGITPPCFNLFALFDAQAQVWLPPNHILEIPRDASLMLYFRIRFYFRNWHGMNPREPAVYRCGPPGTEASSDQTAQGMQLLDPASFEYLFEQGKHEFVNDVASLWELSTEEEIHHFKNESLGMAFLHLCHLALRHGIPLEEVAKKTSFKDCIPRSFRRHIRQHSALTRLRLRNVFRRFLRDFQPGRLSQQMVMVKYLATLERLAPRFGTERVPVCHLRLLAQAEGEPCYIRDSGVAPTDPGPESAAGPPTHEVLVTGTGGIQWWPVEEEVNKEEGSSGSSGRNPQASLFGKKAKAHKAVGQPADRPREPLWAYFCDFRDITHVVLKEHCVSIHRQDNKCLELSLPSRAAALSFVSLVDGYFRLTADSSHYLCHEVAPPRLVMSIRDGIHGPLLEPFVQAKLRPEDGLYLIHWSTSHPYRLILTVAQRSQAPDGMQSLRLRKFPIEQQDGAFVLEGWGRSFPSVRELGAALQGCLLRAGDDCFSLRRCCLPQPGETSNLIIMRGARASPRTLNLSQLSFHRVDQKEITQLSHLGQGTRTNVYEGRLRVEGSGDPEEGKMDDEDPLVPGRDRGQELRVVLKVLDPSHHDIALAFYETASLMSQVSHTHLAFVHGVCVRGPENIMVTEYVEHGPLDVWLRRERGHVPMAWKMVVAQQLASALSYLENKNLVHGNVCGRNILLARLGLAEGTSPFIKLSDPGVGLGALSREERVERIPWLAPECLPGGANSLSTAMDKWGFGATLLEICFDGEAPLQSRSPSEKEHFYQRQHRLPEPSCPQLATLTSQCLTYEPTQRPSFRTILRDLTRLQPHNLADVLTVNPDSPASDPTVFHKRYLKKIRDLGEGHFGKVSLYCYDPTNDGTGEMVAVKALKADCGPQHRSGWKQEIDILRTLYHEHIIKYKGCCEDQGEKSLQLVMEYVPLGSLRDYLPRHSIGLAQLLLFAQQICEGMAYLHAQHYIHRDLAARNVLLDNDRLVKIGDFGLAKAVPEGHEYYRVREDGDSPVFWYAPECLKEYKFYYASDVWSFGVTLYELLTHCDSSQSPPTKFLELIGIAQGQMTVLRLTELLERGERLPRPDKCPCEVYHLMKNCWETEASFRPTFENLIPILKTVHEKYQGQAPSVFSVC
BDNF/NT-3 growth factors receptor (Homo sapiens), sequence (Q16620 32-822 limits assumed): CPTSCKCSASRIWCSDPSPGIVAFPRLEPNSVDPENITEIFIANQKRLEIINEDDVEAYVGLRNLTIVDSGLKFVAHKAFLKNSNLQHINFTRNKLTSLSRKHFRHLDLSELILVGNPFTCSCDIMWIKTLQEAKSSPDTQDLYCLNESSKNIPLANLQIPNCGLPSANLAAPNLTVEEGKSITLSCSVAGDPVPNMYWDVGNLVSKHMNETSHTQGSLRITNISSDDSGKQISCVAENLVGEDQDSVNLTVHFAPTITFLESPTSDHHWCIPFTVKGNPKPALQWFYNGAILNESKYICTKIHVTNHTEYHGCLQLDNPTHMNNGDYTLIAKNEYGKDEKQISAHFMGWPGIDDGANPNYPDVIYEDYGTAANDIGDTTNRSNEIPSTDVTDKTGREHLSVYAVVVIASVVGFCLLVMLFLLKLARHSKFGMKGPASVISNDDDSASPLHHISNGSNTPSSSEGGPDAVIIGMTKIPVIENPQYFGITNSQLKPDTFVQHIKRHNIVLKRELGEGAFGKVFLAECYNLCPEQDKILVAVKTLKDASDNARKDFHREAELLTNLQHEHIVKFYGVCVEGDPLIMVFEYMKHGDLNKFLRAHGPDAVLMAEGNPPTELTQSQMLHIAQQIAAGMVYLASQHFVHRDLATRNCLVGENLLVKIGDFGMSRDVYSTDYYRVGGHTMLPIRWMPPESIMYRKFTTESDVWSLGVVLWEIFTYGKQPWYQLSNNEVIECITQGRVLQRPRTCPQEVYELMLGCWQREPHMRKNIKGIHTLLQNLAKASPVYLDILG
High affinity nerve growth factor receptor (Homo sapiens), sequence (P04629 33-796 limits assumed): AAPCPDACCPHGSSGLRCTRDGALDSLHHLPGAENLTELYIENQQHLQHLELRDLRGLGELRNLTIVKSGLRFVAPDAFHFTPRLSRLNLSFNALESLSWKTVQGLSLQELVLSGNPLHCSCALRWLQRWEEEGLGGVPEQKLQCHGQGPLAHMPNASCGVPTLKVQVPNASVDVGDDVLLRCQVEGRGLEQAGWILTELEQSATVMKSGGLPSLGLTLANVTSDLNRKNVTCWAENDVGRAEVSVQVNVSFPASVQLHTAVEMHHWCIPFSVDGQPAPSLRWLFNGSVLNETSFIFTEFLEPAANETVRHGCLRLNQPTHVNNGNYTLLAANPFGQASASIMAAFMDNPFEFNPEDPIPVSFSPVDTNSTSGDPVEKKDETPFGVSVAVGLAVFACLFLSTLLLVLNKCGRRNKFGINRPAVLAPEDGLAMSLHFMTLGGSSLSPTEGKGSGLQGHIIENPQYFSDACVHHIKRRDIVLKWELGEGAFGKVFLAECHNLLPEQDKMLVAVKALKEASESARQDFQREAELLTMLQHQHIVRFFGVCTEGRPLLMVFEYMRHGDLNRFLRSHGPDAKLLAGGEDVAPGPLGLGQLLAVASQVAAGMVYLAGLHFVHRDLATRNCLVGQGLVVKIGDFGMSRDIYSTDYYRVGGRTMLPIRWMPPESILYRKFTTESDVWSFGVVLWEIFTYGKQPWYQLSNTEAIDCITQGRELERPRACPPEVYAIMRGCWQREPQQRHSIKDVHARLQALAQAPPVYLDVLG

Compound | inhibition [1] [%] | inhibition [2] [%] | inhibition [3] [%] | inhibition [4] [%] | inhibition [5] [%] | inhibition [6] [%] | inhibition [7] [%] | inhibition [8] [%] | inhibition [9] [%] | inhibition [10] [%] | inhibition [11] [%] | inhibition [12] [%] | inhibition [13] [%] | inhibition [14] [%] | inhibition [15] [%] | inhibition [16] [%] | inhibition [17] [%] | inhibition [18] [%] | inhibition [19] [%] | inhibition [20] [%]
COc1cc(C)c(NC(=O)CN(C)C)cc1Nc1nc(Nc2cccc(F)c2C(N)=O)c2cc[nH]c2n1 | 0.44 | 1.93 | 3.64 | 0.55 | 0.17 | 30.8 | 73.4 | 1.18 | 14 | 2.31 | 13 | 2.25 | 1.27 | 2.83 | 4.14 | 0.4 | -0.74 | 1 | 53.5 | 2.06
COc1cc2ncn(-c3cc(O[C@H](C)c4ccccc4Cl)c(C(N)=O)s3)c2cc1OC | -0.3 | 5.59 | 19.3 | 12.7 | 41.7 | 17.7 | 70.8 | 6.31 | 28.2 | 1.31 | 12.4 | 8.25 | 43.3 | 16.1 | 62.6 | 5.04 | 15.8 | -0.55 | 13.2 | 2.7
O=C1NC(=O)C(N2CCc3ccccc32)=C1c1ccc(Cl)cc1 | -1.26 | 6.1 | 9.11 | 5.59 | 8.86 | 4.03 | -0.43 | 3.17 | 1.5 | 4.36 | 3.04 | 3.69 | 7 | 2.99 | 4.89 | 5.42 | 8.99 | -4.08 | 2.25 | 2.79
Cc1ccc(C(=O)NC2CCCCC2)cc1-c1ccc(C(=O)NCC2CC2)cc1 | 0.52 | 4.18 | 5.66 | 1.79 | 4.17 | 0.56 | -2.52 | 2.3 | 4.5 | 2.3 | 2.19 | 0.88 | -0.15 | 0.18 | -0.57 | 4.64 | 5.63 | 1.37 | 8.51 | 4.04
CCc1cccc(NC(=O)Nc2ccc(Oc3ccc4nc(NC(=O)OC)[nH]c4c3)cc2)c1 | -0.99 | 2.07 | 3.91 | 46.2 | 55.7 | 3.34 | 13.8 | -0.42 | 1.35 | 30.8 | 43.7 | 21.4 | 30.7 | 20.4 | 30.3 | 2.03 | 5.13 | -5.85 | 6.45 | 2.16
CC(C)=Cc1cccc2c1/C(=N/Nc1ccc(S(N)(=O)=O)cc1)C(=O)N2 | -2.03 | 2.44 | 10.1 | 0.37 | 3.74 | 9.88 | 65.6 | 0.01 | 2.76 | 6.87 | 51.5 | 22.4 | 75.3 | 23.6 | 77.2 | 3.64 | 12.9 | 3.75 | 51.7 | 25.6
NC(=O)c1ccc(-c2nc(-c3ccccn3)c(-c3ccc4c(c3)OCO4)[nH]2)cc1 | 0.21 | 3.16 | 2.63 | 5.33 | 5.38 | 1.36 | -0.98 | 0.29 | 1.03 | 1.52 | 3.43 | 1.54 | 0.41 | 0.44 | 1.77 | 2.18 | 3.28 | -4.13 | 3.14 | 1.85
CS(=O)(=O)CCNCc1ccc(-c2ccc3ncnc(Nc4ccc(OCc5ccccc5)c(Cl)c4)c3c2)o1 | 1.51 | -0.91 | 0.89 | 7.47 | 9.67 | 2.4 | 11.3 | -0.1 | 0.61 | 2.31 | 4.84 | 2.92 | 2.87 | 1.98 | 2.17 | 1.26 | 1.47 | 1.67 | 6.09 | 0.56
CC1=C(C(=O)Nc2ccc3[nH]ncc3c2)C(c2ccc(F)cc2)NC(=O)N1 (centres undefined) | 1.72 | 2.11 | 2.37 | 0.66 | 3.1 | 4.95 | 31.2 | 0.84 | 3.68 | 0.85 | 3.3 | 0.91 | 4.06 | 0.06 | 5.04 | 1.25 | 3.78 | 1.26 | 1.11 | 7.75
Nc1nc(-c2ccc3c(c2)C(=Cc2cc(Br)c(O)c(Br)c2)C(=O)N3)cs1 | 0.99 | -1.8 | -1 | -0.24 | 3.72 | 0.05 | 37.1 | -1.13 | -0.19 | 1.01 | 2.45 | 1.16 | 9.18 | 2.62 | 16.6 | -0.27 | 0.27 | 1.72 | -0.27 | -1.16
CS(=O)(=O)CCNCc1nc(-c2ccc3ncnc(Nc4ccc(F)c(Cl)c4)c3c2)cs1 | -0.34 | 3.79 | 9.13 | 7.71 | 5.89 | 4.58 | 27.1 | 0.19 | 2.87 | 3.85 | 1.47 | 0.48 | 4.21 | 1.55 | 2.39 | 3.78 | 15.9 | -3.38 | 6.34 | 1.71
Nc1ncnc2occ(-c3ccc(NC(=O)Nc4cccc(C(F)(F)F)c4)cc3)c12 |  | 1.64 | 5.89 | 56.4 | 74.4 | 7.73 | 52.8 | 0.8 | 1.54 | 63.9 | 96.5 | 59.4 | 91.1 | 58.9 | 88.9 | -1.65 | 5.17 | -3.69 | 18.1 | 9.27
O=C1Nc2ccc(C(=O)c3ccco3)cc2C1=Cc1cc(Cl)c(O)c(Cl)c1 | -0.93 | 3.56 | 9.55 | 2.1 | 3.01 | 38.9 | 85.3 | 1.92 | 6.27 | 4.97 | 21 | 5.68 | 29.1 | 9.19 | 47.1 | 3.45 | 11.2 | -3.77 | 21.9 | 7.35
